# Reference: PubChem BioAssay (NCATS)
# Calls of active or inactive are those of the source. Where a call stands in place of a potency, no number is given. Calls follow the shape of the dose curve; as a rule, active = well fitted curve in the direction sought with a large enough effect; inconclusive = small, poorly fitted or top-dose-only effect, or another doubt; inactive = no such curve, though single readings can be large or run the other way. Residues, ends and D or L forms follow the SMILES beside them. *: point of attachment. Cbz = O=C(OCc1ccccc1)*
# Target: Galactokinase (Homo sapiens) (UniProt P51570)
# Sequence (P51570 whole entry, looked up): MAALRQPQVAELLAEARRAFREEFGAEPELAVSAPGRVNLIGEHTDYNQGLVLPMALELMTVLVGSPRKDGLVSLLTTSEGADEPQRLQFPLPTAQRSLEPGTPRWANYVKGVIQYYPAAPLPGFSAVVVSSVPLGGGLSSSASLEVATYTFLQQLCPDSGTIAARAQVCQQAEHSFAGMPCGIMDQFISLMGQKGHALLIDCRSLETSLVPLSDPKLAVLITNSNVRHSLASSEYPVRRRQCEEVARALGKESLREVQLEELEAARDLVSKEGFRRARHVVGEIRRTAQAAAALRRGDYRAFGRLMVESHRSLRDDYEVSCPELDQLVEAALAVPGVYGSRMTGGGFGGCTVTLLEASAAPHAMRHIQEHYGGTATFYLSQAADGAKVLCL
# Test: qHTS Validation Assay for Inhibitors of Human Galactokinase (GALK) (AID 493189)
# Conditions: purified human GALK enzyme activity, qHTS 7-point titration; series mostly up to 57.5 µM
# Excerpt: NIH Molecular Libraries Probe Production Centers Network [MLPCN]
# NIH Chemical Genomics Center [NCGC]
# Assay Submitter (PI): Kent Lai (University of Utah School of Medicine, 50 N Mario Capecchi Drive, Salt Lake City, UT 84132)
# Inherited deficiency of galactose-1-phosphate uridyltransferase (GALT) can result in a potentially lethal disorder called Classic Galactosemia (OMIM 230400). Several lines of evidence indicate that an elevated level of galactose-1-phosphate (gal-1-p), the product of galactokinase (GALK), is a major, if not sole, pathogenic mechanism in patients with classic galactosemia. Therefore, finding inhibitors of GALK is a potential novel therapy for this inherent metabolic disease and is the long term goal of this project.
# GALK (provided by the assay submitter) was assayed using ATP and D-(+)-Galactose (Sigma-Aldrich cat# G0750) as substrates. Promega Kinase-Glo Plus (cat# V3774) technology was used to detect the residual ATP following kinetic reaction. Briefly, the Kinase-Glo Plus contains Ultra-Glo [2] luciferase and D-luciferin which generates a bioluminescence signal from the remaining ATP.
# NCGC Assay Protocol Summary:
# Three uL/well of ATP-buffer solution (35 uM ATP, 20mM HEPES pH8.0, 5 mM MgCl2, 60 mM NaCl, 1 mM DTT, 0.01% BSA final concentration) was dispensed into 1536-well, assay plates (Greiner, solid white medium-binding plates) with Aurora Discovery BioRAPTR Flying Reagent Dispenser (FRD; Beckton-Dickenson). Compound solution (23 nL) was transferred to the assay plate using the Kalypsys 1536-pin tool. One uL/well GALK-galactose solution (5 nM GALK, 100 uM galactose, 20 mM HEPES pH8.0, 5 mM MgCl2, 60 mM NaCl, 1 mM DTT, 0.01% BSA final concentration) was then added using the FRD yielding a total kinase reaction volume of 4 uL/ well. After 1 hour of room temperature incubation, 4 uL Kinase-Glo Plus reagent was added for a final assay volume of 8 uL/ well. Luminescence was detected with the ViewLux plate reader (Perkin Elmer, Waltham, MA) after 10 min incubation using a 1 sec exposure time and 2x binning.
row,Compound,Potency
1,O=C(O)/C(=C/c1c(C(=O)O)[nH]c2cc(Cl)cc(Cl)c12)c1ccccc1,inactive
2,CC1=C(C(=O)O)N2C(=O)[C@@H](NC(=O)C(N)C3=CCC=CC3)[C@H]2SC1 (stereo not given in full),inactive
3,NCCCCN,inactive
4,CCCCCC(O)CCCC(=O)O (stereo not given),inactive
5,O=C(O)Cc1ccc(O)c(O)c1,inactive
6,CC#CCOC(=O)c1c(C)nc2sc3c(c2c1N)CCC(O)C3 (stereo not given),inactive
7,O=C(O)c1ccccc1Nc1cccc(OCc2ccc3ccccc3n2)c1,inactive
8,CCCCS(=N)(=O)CC[C@H](N)C(=O)O (stereo not given in full),inactive
9,O=c1onc2n1-c1cc(Br)ccc1OC2,inactive
10,CC1CCN=C(N)S1 (stereo not given),inactive
11,CC(C)[C@H](NC(=O)OCc1ccccc1)C(=O)N[C@H](C=O)Cc1ccccc1 (Cbz-Val-Phe-aldehyde),inactive
12,N=C(N)SCCN,inactive
13,O=[N+]([O-])c1cccc2c(Br)[nH]nc12,inactive
14,COC(=O)C(C)(N)Cc1ccc(O)cc1 (stereo not given),inactive
15,CC(=O)NNC(=O)N1Cc2ccccc2Oc2ccc(Cl)cc21,inactive
16,O=C(O)C1CCCNC1 (stereo not given),inactive
17,O=C1C2C=CC=CC2=NC(=S)N1CCN1CCC(=C(c2ccc(F)cc2)c2ccc(F)cc2)CC1 (stereo not given),inactive
18,C=CCN1CCc2c(cc(O)c(O)c2Br)[C@@H](c2ccccc2)C1,inactive
19,C=CCN1CCc2cc(O)c(O)cc2C(c2ccccc2)C1 (stereo not given),inactive
20,c1ccc2nc(C3=NCCN3)ccc2c1,inactive

row,Compound,Potency
1,CCOC(=O)C12CC1/C(=N/O)c1ccccc1O2 (stereo not given),inactive
2,NC(N)=NC(N)=Nc1ccccc1,inactive
3,O=C(N[C@@H](Cc1ccccc1)C(=O)CCl)OCc1ccccc1,inactive
4,CC(=O)N[C@@H](Cc1c[nH]c2ccccc12)C(=O)OCc1cc(C(F)(F)F)cc(C(F)(F)F)c1,inactive
5,N#CC(=C(\N)Sc1ccccc1N)/C(C#N)=C(/N)Sc1ccccc1N,inactive
6,COC1(C2=NCCN2)COc2ccccc2O1 (stereo not given),inactive
7,CCCCCCN(CCCCCC)C(=O)Cc1c(-c2ccc(F)cc2)[nH]c2ccccc12,inactive
8,NC(C(=O)N[C@@H]1C(=O)N2C(C(=O)O)=C(Cl)CS[C@H]12)c1ccccc1 (stereo not given in full),inactive
9,COc1cc(CC(=O)O)ccc1O,inactive
10,NCCC1CCCC(CCN)N1 (stereo not given),inactive
11,O=c1[nH]c2cc(Cl)ccc2c(O)c1-c1ccc(Oc2ccccc2)cc1,inactive
12,N[C@H](C(=O)O)[C@H](O)C(=O)O,inactive
13,CN(C)C(=O)/N=N/C(=O)N(C)C,inactive
14,O=C(OCCN1CCOCC1)C1(c2ccccc2)CCCCC1,inactive
15,COC(=O)[C@H](NC(=O)c1cc(-c2ccccc2)nc2ccccc12)c1ccccc1,inactive
16,Nn1nnc2ccccc21,inactive
17,N#C/C(=C\c1ccc(O)c(O)c1)C(=O)NCCCNC(=O)/C(C#N)=C/c1ccc(O)c(O)c1,inactive
18,Cc1ccc([N+](=O)[O-])cc1S(=O)(=O)N(C)C,inactive
19,O=C(O)c1cc(=O)cc(C(=O)O)[nH]1,inactive
20,CCCCCCCCCCCCCCCCCCOC[C@H](COP(=O)([O-])OCC[N+](C)(C)C)OC,inactive
